Measurements taken from PubChem BioAssay (NCI).
About 79,000 compounds went through this panel and 15% of them were active in at least one assay; those are over-represented in the sample as a whole. The source made the active and inactive calls. Cut-off read from the data, not from the text of the source: active = growth inhibition above about 70%; inactive = the rest. Where a SMILES comes first, the peptide text is derived from it. [ ]: non-standard residue; d: D form. The star is where a group is joined. mTyr = N[CH](Cc1cccc(O)c1)C(=O)O; Cbz = O=C(OCc1ccccc1)*; OBn = c1ccc(CO*)cc1

Assay: NCI Yeast Anticancer Drug Screen. Data for the rad50 strain (AID 155);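 note: 0% = growth of vehicle-only cultures of the same strain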
Conditions: S. cerevisiae rad50 strain growth inhibition; at 50.0 µM; hits give high values
Procedure, shortened: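 Vehicle-treated cultures provide the reference for the growth inhibition reported for compound-exposed, repair-deficient yeast.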
In the case of `CC(/C=N/NS(=O)(=O)c1ccc(C)cc1)=C(c1ccccc1)c1ccccc1`, the growth inhibition is reported as 81.2% (active). With `CCOC(=O)Cc1cc(=O)oc2c(CN3CCN(c4ccc(C)cc4)CC3)c(O)ccc12` the growth inhibition was 60.8% (inactive). For `Clc1ccc(/C=N\Nc2c3ccccc3nc3ccccc23)cc1Cl`, the growth inhibition was 71% (active). In the case of `CNC(=O)c1cc(NC(=O)c2ccc(C(=O)Nc3cc(C(=O)NC)cc(C4=NCCN4)c3)cc2)cc(C2=NCCN2)c1`, the growth inhibition is reported as 98.8% (active). For `O=P1(O)c2ccccc2CS(=O)(=O)Cc2ccccc21`, the growth inhibition was 21.4% (inactive). For `CC1=C(C(=O)NCc2ccccc2)C(c2ccccc2[N+](=O)[O-])C(C(=O)NCc2ccccc2)=C(C)N1`, the growth inhibition was 71% (active). With `Oc1ccc(C2CCCCC2)cc1` the growth inhibition was 85.5% (active). For `CCN(CC)CCOc1cccc2c1C(=O)c1c(O)cccc1C2=O`, the growth inhibition was 59.4% (inactive). For `CCN(CC)C1Oc2cc3c(cc2C(c2ccc(OC)cc2)C1C)OCO3` (stereo not given), the growth inhibition was 82.3% (active). For `COc1ccc(C2C3CCCC(C(c4ccc(OC)cc4)N2C)C32NC(=O)NC2=O)cc1` (stereo not given), the growth inhibition was 97.2% (active). In the case of `Clc1ccc(SSc2ccc(Cl)cn2)nc1`, the growth inhibition is reported as 78.2% (active). With `CN=c1sc2c(n1C)C(=O)c1ccccc1C2=O` the growth inhibition was 82.6% (active). For `O=C(Nc1cccc(Cl)c1)OCCOC(=O)Nc1cccc(Cl)c1`, the growth inhibition was 99.5% (active). With `O=[N+]([O-])c1ccc2c(c1)Cc1cc(Cl)ccc1-2` the growth inhibition was 14.1% (inactive). For `Cc1c(-c2ccccc2)ccnc1/C=N/NC(=S)NCCc1ccccc1`, the growth inhibition was 76.3% (active). In the case of `O=C(O)CCC(=O)NCCNC(=O)CC(=O)O`, the growth inhibition is reported as 10.7% (inactive). With `Cc1cc2c(cc1S(=O)(=O)O)C1C(C3C2C2(Cl)C(Cl)=C(Cl)C3(Cl)C2(Cl)Cl)C2(Cl)C(Cl)=C(Cl)C1(Cl)C2(Cl)Cl` (stereo not given) the growth inhibition was 82.4% (active). With `O=C1/C(=C/c2ccccc2)CNC/C1=C\c1ccccc1` the growth inhibition was 98.7% (active). In the case of `Cc1ccc2c(c1)-c1cc(C)ccc1C2(O)c1ccccc1`, the growth inhibition is reported as 99% (active). With `CCCc1cc2c(cc1COc1ccccc1C(=O)O)OCO2` the growth inhibition was 56.4% (inactive). With `O=C1OC(c2ccc3c(c2)OCO3)Sc2ccccc21` (stereo not given) the growth inhibition was 30.1% (inactive). For `Cc1cc(NC(=S)SCc2ccc(Cl)cc2)ccc1F`, the growth inhibition was 97.5% (active). In the case of `NC(=O)CC1CCC(c2ccccc2)CC1` (stereo not given), the growth inhibition is reported as 44% (inactive). In the case of `[O-]c1c2cc(-[n+]3c(-c4ccccc4)cc(-c4ccccc4)cc3-c3ccccc3)cc1CO[C@@H](c1ccccc1)[C@H](c1ccccc1)OCc1cccc(n1)CO[C@@H](c1ccccc1)[C@H](c1ccccc1)OC2`, the growth inhibition is reported as 87.2% (active). With `OCCN(CCO)c1cc(/C=C/c2ccnc3ccccc23)nc2ccccc12` the growth inhibition was 60.5% (inactive). With `COC(=O)C(Cc1cccc(O)c1)NC(=O)C(CC(=O)OCc1ccccc1)NC(=O)OCc1ccccc1` (stereo not given) (Cbz-Asp(OBn)-[mTyr]-OMe; configuration not given here) the growth inhibition was 77.2% (active). With `COc1cc[c]([Sn]([c]2ccc(OC)cc2)([c]2ccc(OC)cc2)[c]2ccc(OC)cc2)cc1` the growth inhibition was 80.5% (active). With `COC(=O)CCCCCOS(=O)(=O)c1ccc(C)cc1` the growth inhibition was 26.9% (inactive). For `O=S(=O)(C#Cc1ccccc1)c1ccccc1`, the growth inhibition was 99.4% (active). In the case of `N#CC1(C#N)C(C#N)(C#N)C12CCCCCC2`, the growth inhibition is reported as 98.9% (active). For `CCOC(=O)/C(C)=N/Nc1cc(Cl)ccc1O`, the growth inhibition was 95.5% (active). In the case of `N/C(CC(=O)NOC(=O)c1ccccc1)=N/OC(=O)c1ccccc1`, the growth inhibition is reported as 99% (active). For `C/C(=N\NC(=S)N1CCC(C)CC1)c1ncccn1`, the growth inhibition was 99.2% (active). In the case of `Cc1ccc(S(=O)(=O)OCC(/C=N/NC(N)=O)OCOC(C)/C=N/NC(N)=O)cc1` (stereo not given), the growth inhibition is reported as 14.8% (inactive). In the case of `CN1COc2c(Cl)cc(Cl)cc2C1`, the growth inhibition is reported as 76.2% (active). With `c1ccc2cc3c(cc2c1)Nc1c2ccccc2nc2cccc-3c12` the growth inhibition was 54% (inactive). With `CCCCN(CCCC)S(=O)(=O)c1ccccc1` the growth inhibition was 44.7% (inactive). For `Cc1cccc(N2C(c3ccccc3)c3ccc(C)cc3NS2=O)c1` (stereo not given), the growth inhibition was 98.7% (active). For `CN(C)c1ccc(/C=N/c2nc(-c3ccccc3)cs2)cc1`, the growth inhibition was 94.9% (active). For `O=C1c2ccccc2-c2nc3ncccc3cc21`, the growth inhibition was 95.7% (active).

Assay: NCI Yeast Anticancer Drug Screen. Data for the mec2-1 strain (AID 157)
Conditions: S. cerevisiae mec2-1 strain, at 5.0 µM (retest, dose inferred, filed as 0.5), hits give high values
Procedure, shortened: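 mec2-1 yeast strain, carrying an alteration in DNA damage repair or cell cycle control, was exposed to compounds; growth inhibition was measured relative to vehicle-treated controls.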
With `CC(/C=N/NS(=O)(=O)c1ccc(C)cc1)=C(c1ccccc1)c1ccccc1` the growth inhibition was 35% (inactive). For `CCOC(=O)Cc1cc(=O)oc2c(CN3CCN(c4ccc(C)cc4)CC3)c(O)ccc12`, the growth inhibition was 3% (inactive). For `Clc1ccc(/C=N\Nc2c3ccccc3nc3ccccc23)cc1Cl`, the growth inhibition was 13% (inactive). With `CNC(=O)c1cc(NC(=O)c2ccc(C(=O)Nc3cc(C(=O)NC)cc(C4=NCCN4)c3)cc2)cc(C2=NCCN2)c1` the growth inhibition was 11% (inactive). For `O=P1(O)c2ccccc2CS(=O)(=O)Cc2ccccc21`, the growth inhibition was 21% (inactive). With `CC1=C(C(=O)NCc2ccccc2)C(c2ccccc2[N+](=O)[O-])C(C(=O)NCc2ccccc2)=C(C)N1` the growth inhibition was 9% (inactive). In the case of `Oc1ccc(C2CCCCC2)cc1`, the growth inhibition is reported as -4% (inactive). For `CCN(CC)CCOc1cccc2c1C(=O)c1c(O)cccc1C2=O`, the growth inhibition was -21% (inactive). For `CCN(CC)C1Oc2cc3c(cc2C(c2ccc(OC)cc2)C1C)OCO3` (stereo not given), the growth inhibition was -38% (inactive). For `COc1ccc(C2C3CCCC(C(c4ccc(OC)cc4)N2C)C32NC(=O)NC2=O)cc1` (stereo not given), the growth inhibition was 25% (inactive). With `Clc1ccc(SSc2ccc(Cl)cn2)nc1` the growth inhibition was 6% (inactive). For `CN=c1sc2c(n1C)C(=O)c1ccccc1C2=O`, the growth inhibition was 17% (inactive). For `O=C(Nc1cccc(Cl)c1)OCCOC(=O)Nc1cccc(Cl)c1`, the growth inhibition was 3% (inactive). With `O=[N+]([O-])c1ccc2c(c1)Cc1cc(Cl)ccc1-2` the growth inhibition was 2% (inactive). For `Cc1c(-c2ccccc2)ccnc1/C=N/NC(=S)NCCc1ccccc1`, the growth inhibition was 52% (inactive). In the case of `O=C(O)CCC(=O)NCCNC(=O)CC(=O)O`, the growth inhibition is reported as -52% (inactive). For `Cc1cc2c(cc1S(=O)(=O)O)C1C(C3C2C2(Cl)C(Cl)=C(Cl)C3(Cl)C2(Cl)Cl)C2(Cl)C(Cl)=C(Cl)C1(Cl)C2(Cl)Cl` (stereo not given), the growth inhibition was -14% (inactive). For `O=C1/C(=C/c2ccccc2)CNC/C1=C\c1ccccc1`, the growth inhibition was 26% (inactive). For `Cc1ccc2c(c1)-c1cc(C)ccc1C2(O)c1ccccc1`, the growth inhibition was 14% (inactive). For `CCCc1cc2c(cc1COc1ccccc1C(=O)O)OCO2`, the growth inhibition was -4% (inactive). In the case of `O=C1OC(c2ccc3c(c2)OCO3)Sc2ccccc21` (stereo not given), the growth inhibition is reported as -4% (inactive). For `Cc1cc(NC(=S)SCc2ccc(Cl)cc2)ccc1F`, the growth inhibition was 1% (inactive). With `NC(=O)CC1CCC(c2ccccc2)CC1` (stereo not given) the growth inhibition was -6% (inactive). For `[O-]c1c2cc(-[n+]3c(-c4ccccc4)cc(-c4ccccc4)cc3-c3ccccc3)cc1CO[C@@H](c1ccccc1)[C@H](c1ccccc1)OCc1cccc(n1)CO[C@@H](c1ccccc1)[C@H](c1ccccc1)OC2`, the growth inhibition was 98% (active). In the case of `OCCN(CCO)c1cc(/C=C/c2ccnc3ccccc23)nc2ccccc12`, the growth inhibition is reported as 1% (inactive). In the case of `COC(=O)C(Cc1cccc(O)c1)NC(=O)C(CC(=O)OCc1ccccc1)NC(=O)OCc1ccccc1` (stereo not given) (Cbz-Asp(OBn)-[mTyr]-OMe; configuration not given here), the growth inhibition is reported as -6% (inactive). With `COc1cc[c]([Sn]([c]2ccc(OC)cc2)([c]2ccc(OC)cc2)[c]2ccc(OC)cc2)cc1` the growth inhibition was 6% (inactive). In the case of `COC(=O)CCCCCOS(=O)(=O)c1ccc(C)cc1`, the growth inhibition is reported as -3% (inactive). For `O=S(=O)(C#Cc1ccccc1)c1ccccc1`, the growth inhibition was -11% (inactive). In the case of `N#CC1(C#N)C(C#N)(C#N)C12CCCCCC2`, the growth inhibition is reported as 32% (inactive). For `CCOC(=O)/C(C)=N/Nc1cc(Cl)ccc1O`, the growth inhibition was 4% (inactive). With `N/C(CC(=O)NOC(=O)c1ccccc1)=N/OC(=O)c1ccccc1` the growth inhibition was 19% (inactive). With `C/C(=N\NC(=S)N1CCC(C)CC1)c1ncccn1` the growth inhibition was -5% (inactive). For `Cc1ccc(S(=O)(=O)OCC(/C=N/NC(N)=O)OCOC(C)/C=N/NC(N)=O)cc1` (stereo not given), the growth inhibition was 0% (inactive). With `CN1COc2c(Cl)cc(Cl)cc2C1` the growth inhibition was -2% (inactive). In the case of `c1ccc2cc3c(cc2c1)Nc1c2ccccc2nc2cccc-3c12`, the growth inhibition is reported as 17% (inactive). In the case of `CCCCN(CCCC)S(=O)(=O)c1ccccc1`, the growth inhibition is reported as -4% (inactive). In the case of `Cc1cccc(N2C(c3ccccc3)c3ccc(C)cc3NS2=O)c1` (stereo not given), the growth inhibition is reported as 2% (inactive). For `CN(C)c1ccc(/C=N/c2nc(-c3ccccc3)cs2)cc1`, the growth inhibition was 7% (inactive). In the case of `O=C1c2ccccc2-c2nc3ncccc3cc21`, the growth inhibition is reported as 6% (inactive).
